Screening data: PubChem, National Center for Advancing Translational Sciences (NCATS)
TDP1 inh – blocks human tyrosyl-DNA phosphodiesterase 1. Q9NUW8. recombinant TDP1, AlphaScreen DNA substrate cleavage. Potency, µM (doses to about 130 µM), actives largely listed as inhibitors. 0.28% of 350,000 active; also: nearly all actives have a fitted effect of over 40% in size
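Tdp1 1 nM final; 15 min RT w/ cpd; substrate 15 nM, 5 min; beads 10 ug/ml, 10 min; AlphaScreen read. Neg ctrl: no enzyme.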
RORgamma inh – ROR gamma (mouse) transcription inhibition; P51450; Drosophila S2 Gal4-RORgamma UAS-luciferase reporter, 20 h; Potency, µM (highest dose often 53.6 µM), usual class: inhibitors; 5.4% of 310,000 active; AID 2551; also: nearly all actives have a fitted effect of over 60% in size
Target sequence (P51450 whole entry, looked up, the tested form may be a part): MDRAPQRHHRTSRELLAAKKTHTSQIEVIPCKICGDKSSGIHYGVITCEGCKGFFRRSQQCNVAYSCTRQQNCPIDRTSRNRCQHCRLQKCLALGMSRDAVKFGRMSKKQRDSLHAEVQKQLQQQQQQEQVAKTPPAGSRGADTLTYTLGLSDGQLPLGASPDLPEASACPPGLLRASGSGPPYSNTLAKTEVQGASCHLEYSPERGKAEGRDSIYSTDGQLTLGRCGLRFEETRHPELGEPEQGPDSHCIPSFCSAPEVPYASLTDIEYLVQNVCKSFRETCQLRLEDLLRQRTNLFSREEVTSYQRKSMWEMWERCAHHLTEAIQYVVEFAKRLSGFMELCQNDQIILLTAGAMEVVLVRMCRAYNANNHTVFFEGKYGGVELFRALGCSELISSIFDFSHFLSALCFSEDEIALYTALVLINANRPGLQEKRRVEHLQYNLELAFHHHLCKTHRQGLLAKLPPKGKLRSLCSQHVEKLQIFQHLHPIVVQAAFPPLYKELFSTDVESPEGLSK
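Luciferase reporter read in Schneider cells carrying Gal4-RORγ (mouse) and UAS-Photinus luciferase; cells given compound 1 h before 700 uM copper sulfate induction, then incubated 20 h at ambient temperature.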
TDP1 cell noCPT – qHTS for Inhibitors of human tyrosyl-DNA phosphodiesterase 1 (TDP1): qHTS in cells in absence of CPT; Potency, µM (doses to about 46.2 µM), actives largely listed as inhibitors; DT40 Tdp1-/- hTDP1 cells, no CPT, ATP luminescence, 48 h; AID 686978, 2013; 15% of 420,000 active; also: nearly all actives have a fitted effect of over 55% in size
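Cells were dispensed at 400 per well, compounds added by pin tool, plates incubated ≥48 hr at 37 °C, then CellTiter-Glo added for 30 min at room temperature before luminescence reading. Line: DT40 Tdp1-/- complemented with hTDP1; camptothecin omitted.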
VP16 counter – counter-screen for ROR gamma inhibitors: Gal4-VP16 reporter | Drosophila S2 Gal4-VP16 UAS-luciferase, luminescence, 20 h | Potency, µM (highest dose often 53.6 µM), most hits filed as inhibitors | 3.5% of 310,000 active;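 also: Gal4-VP16 expression switched on by copper sulfate through the metallothionein promoter; nearly all actives have a fitted effect of over 50% in size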
DT40 TDP1 CPT – growth inhibition of DT40 Tdp1-/-;hTDP1 cells with camptothecin (screen for TDP1 inhibitors). chicken DT40 Tdp1-/-;hTDP1 cells + 20 nM CPT, ATP luminescence, 48 h. Potency, µM (doses to about 46.2 µM), most hits filed as inhibitors. 12% of 420,000 active; also: nearly all actives have a fitted effect of over 55% in size
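Chicken DT40 Tdp1-/- cells complemented with human TDP1, 400 cells/well, exposed to compounds plus 20 nM camptothecin for at least 48 h at 37 C; viability read as ATP content by CellTiter-Glo luminescence.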
Large screens that a line does not name were inactive. Only some compounds are listed: those with a hit (about 19% of all), similar ones and a draw of the others. Calls follow the shape of the dose curve; as a rule, active = well fitted curve in the direction sought with a large enough effect; inconclusive = small, poorly fitted or top-dose-only effect, or another doubt; inactive = no such curve, though single readings can be large; an effect the other way counts as inactive or inconclusive.

CCOC(=O)N1CCC(NC(=O)C2CCN(C(=O)N3CC(C)Oc4ccc(C)cc43)CC2)CC1 (stereo not given)	none
Cc1ccc(NC(=O)[C@@H]2CCCN2S(=O)(=O)c2ccc(Cl)cc2)cc1	TDP1 cell noCPT inconclusive, DT40 TDP1 CPT 21µM (no result: RORgamma inh, VP16 counter)
Cc1cccc2sc(NC(=O)CSCc3ccccc3)nc12	DT40 TDP1 CPT inconclusive
CC1COc2ccccc2N1C(=O)c1ccc(Cl)cc1 (stereo not given)	none (no result: TDP1 inh)
Cc1cccc(NC(=O)CSc2nnc(-c3ccco3)c(-c3ccco3)n2)c1	TDP1 cell noCPT 18.4µM, DT40 TDP1 CPT inconclusive
O=c1cc(-c2ccccc2O)oc2c(O)c(O)ccc12	TDP1 cell noCPT 30µM, DT40 TDP1 CPT 24µM (no result: TDP1 inh)
CCc1cccc(CC)c1-n1c(-c2cccnc2)n[nH]c1=S	RORgamma inh 3.5µM, VP16 counter 16µM
Cc1ccc(C(=O)O)cc1NC(=S)NC(=O)Cc1ccccc1	none
CCC(c1nnnn1Cc1ccc(F)cc1)N1CCN(C)CC1 (stereo not given)	none
CCCCC(=O)O[C@]1(C(=O)CO)[C@H](C)C[C@H]2[C@@H]3CCC4=CC(=O)C=C[C@]4(C)[C@@]3(F)[C@@H](O)C[C@@]21C	RORgamma inh 7.9µM, TDP1 cell noCPT 13µM, VP16 counter inconclusive, DT40 TDP1 CPT 19µM
COc1ccc(C)cc1NC(=O)C1CCC(CNS(=O)(=O)c2ccc3c(c2)CCCC(=O)N3)CC1 (stereo not given)	TDP1 cell noCPT 4.6µM, DT40 TDP1 CPT 9.2µM (no result: RORgamma inh, VP16 counter)
COc1ccccc1N1CCN(S(=O)(=O)c2ccc(NC(C)=O)cc2)CC1	none (no result: TDP1 inh)
COc1ccccc1NC(=O)c1ccccc1C(=O)Nc1ccccc1OC	TDP1 cell noCPT inconclusive, DT40 TDP1 CPT inconclusive
Cc1[nH]c2ccc(Br)cc2c(=S)c1C/C=C/Cl	RORgamma inh 7.9µM, TDP1 cell noCPT inconclusive, DT40 TDP1 CPT inconclusive
Cc1nn(Cc2ccc(Cl)cc2)c(C)c1NC(=O)c1noc2c1CCc1ccccc1-2	RORgamma inh inconclusive, TDP1 cell noCPT 13µM, DT40 TDP1 CPT 13µM
Cc1cccc2sc(NC(=O)C3CC3)nc12	none (no result: TDP1 inh)
CCOC(=O)C1(CC2CC2)CCN(Cc2ccc(C(=O)OC)cc2)CC1	TDP1 cell noCPT 23µM, DT40 TDP1 CPT inconclusive
CC[C@]12c3[nH]c4ccc(Cl)cc4c3CCN1C(=O)[C@@H](CC(=O)NCc1ccco1)C[C@@H]2C(=O)N1CCN(C(=O)c2ccco2)CC1	TDP1 cell noCPT 21µM, DT40 TDP1 CPT 16µM (no result: RORgamma inh, VP16 counter)
COc1ccc(CCn2c(=S)[nH]c3ccc(N4CCOCC4)cc3c2=O)cc1OC	RORgamma inh 13µM, TDP1 cell noCPT inconclusive, VP16 counter inconclusive
COc1ccc(CC(=O)Nc2ccc(N3CCOCC3)cc2)cc1S(=O)(=O)N1CCOCC1	none
CC12CCC(=O)N1C(C(=O)NCCc1ccccc1)CS2 (stereo not given)	RORgamma inh 7.9µM, VP16 counter 16µM
CC1CCCC(C)N1C(=O)COC(=O)/C=C/c1ccco1 (stereo not given)	none (no result: RORgamma inh, VP16 counter)
COc1ccc([C@@H]2CC=C(C(=O)O)[C@H](c3cccc(Cl)c3)N2S(=O)(=O)c2ccc(C)cc2)cc1OC	none (no result: RORgamma inh, VP16 counter)
CCN(CC)/C(Sc1ccccc1)=C(\C(Cl)=C(Cl)Cl)[N+](=O)[O-]	TDP1 cell noCPT inconclusive, DT40 TDP1 CPT inconclusive
CN(C)CCN(Cc1ccccc1)S(=O)(=O)c1ccc(-c2cc(C(F)(F)F)on2)s1	TDP1 cell noCPT 12µM, DT40 TDP1 CPT 15µM (no result: RORgamma inh, VP16 counter)
O=C(Nc1cccnc1N1CCOCC1)c1cc2ccccc2oc1=O	TDP1 cell noCPT inconclusive
COCCOC(=O)N1CCCCC1c1cc(C(=O)NCc2ccc(Cl)c(Cl)c2)no1 (stereo not given)	TDP1 cell noCPT inconclusive, DT40 TDP1 CPT 15µM (no result: TDP1 inh, RORgamma inh, VP16 counter)
O=C(Nc1nc2c(s1)CCCC2)c1cc(-c2ccncc2)nc2ccccc12	RORgamma inh inconclusive, TDP1 cell noCPT 16µM, VP16 counter inconclusive, DT40 TDP1 CPT inconclusive
Cc1nc([N+](=O)[O-])c(Br)n1CC(=O)c1ccc(F)cc1	RORgamma inh 7.9µM, TDP1 cell noCPT 16µM, DT40 TDP1 CPT inconclusive
